# In PubChem BioAssay AID602329 (Broad Institute, 2012):
# Among all 360,000 compounds or so, about 510 (0.14%) were called active. The sample holds actives, similar compounds and a random draw of the others, so the mix is not that of the screen. Values without a mark were called inactive.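 The calls were made as follows: active = mean normalized replicate activity at least 40 and at least half of replicates scoring 40 or more; inconclusive = only one of the two criteria met; inactive = mean below 40 and under half of replicates reaching 40.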
# Target: DNA repair and recombination protein RAD54-like (Homo sapiens) (UniProt Q92698)
# Sequence (Q92698 whole entry, looked up): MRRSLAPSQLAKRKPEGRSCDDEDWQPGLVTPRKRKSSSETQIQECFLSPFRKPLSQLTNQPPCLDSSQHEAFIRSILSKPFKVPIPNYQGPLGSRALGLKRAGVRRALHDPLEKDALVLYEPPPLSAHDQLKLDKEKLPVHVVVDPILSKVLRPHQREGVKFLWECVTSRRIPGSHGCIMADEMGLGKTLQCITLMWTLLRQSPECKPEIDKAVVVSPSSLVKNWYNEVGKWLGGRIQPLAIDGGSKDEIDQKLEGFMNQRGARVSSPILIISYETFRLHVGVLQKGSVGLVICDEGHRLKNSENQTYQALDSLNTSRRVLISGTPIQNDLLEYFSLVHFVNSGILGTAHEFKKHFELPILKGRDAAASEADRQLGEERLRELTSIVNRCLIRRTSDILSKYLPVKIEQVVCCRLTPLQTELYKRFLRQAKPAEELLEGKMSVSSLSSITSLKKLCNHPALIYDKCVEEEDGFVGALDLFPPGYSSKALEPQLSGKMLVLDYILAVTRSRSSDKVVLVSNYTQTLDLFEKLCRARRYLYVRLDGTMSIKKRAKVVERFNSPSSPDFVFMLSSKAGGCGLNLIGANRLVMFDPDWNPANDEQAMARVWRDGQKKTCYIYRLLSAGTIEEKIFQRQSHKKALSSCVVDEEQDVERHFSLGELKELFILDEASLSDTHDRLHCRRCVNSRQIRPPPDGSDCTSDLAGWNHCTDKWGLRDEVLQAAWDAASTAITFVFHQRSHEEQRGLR
# Assay: RAD54 Holliday junction migration blockers – biochemical, fluorescence, single point, primary screen (AID 602329);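 also: 0% = median of neutral control wells and 100% = median of positive control wells; inhibitors cause a drop in the FAM fluorescence signal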
# Conditions: RAD54 Holliday junction branch migration, FAM/BHQ fluorescence; at 10.4 µM; hits give high values
row,SMILES,inhibition
1,CO[C@H]1CC[C@@H]2CCOc3c(C#N)cccc3C(=O)N(C)CCCC(=O)N(C)C[C@@H]1O2,-6.75%
2,CC(C)NC(=O)Nc1ccc2c(c1)C(=O)N([C@@H](C)CO)C[C@@H](C)[C@H](CN(C)Cc1ccc(-c3ccccc3)cc1)O2,20.7%
3,O=C(Cc1ccncc1)NCC[C@H]1CC[C@H](NC(=O)Nc2cccc(F)c2)[C@H](CO)O1,-5.21%
4,O=C1CCN(CCCc2ccccc2)CCN1CCO,-1.44%
5,C[C@H]1CN([C@@H](C)CO)C(=O)Cc2cc(NS(C)(=O)=O)ccc2O[C@@H]1CN(C)S(=O)(=O)c1ccc(Cl)cc1,4.72%
6,CC(C)C(=O)Nc1ccc2c(c1)C(=O)N(C)[C@H]1CC[C@H](CC(=O)NCc3ccc(F)cc3)O[C@H]1CO2,7.1%
7,Cc1ccc(S(=O)(=O)Nc2ccc3c(c2)C(=O)N([C@H](C)CO)C[C@H](C)[C@H](CN(C)Cc2ccccc2)OCCCC[C@@H](C)O3)cc1,5.79%
8,CC(=O)Nc1cc(-c2ccc(N3CCN(C)CC3)cc2)cn2c(-c3ccc(F)cc3)cnc12,36.5%
9,C[C@H](CO)N1C[C@H](C)[C@@H](CN(C)S(=O)(=O)c2ccc(Cl)cc2)Oc2ccc(NS(=O)(=O)c3cn(C)cn3)cc2C1=O,-4.21%
10,Cc1noc(C)c1NC(=O)Nc1ccc2c(c1)C(=O)N([C@H](C)CO)C[C@@H](C)[C@@H](CN(C)C(=O)NC(C)C)O2,8.07%
11,CCCC#Cc1ccc2c(c1)O[C@H](CN(C)C(=O)c1ccncc1)[C@H](C)CN([C@H](C)CO)S2(=O)=O,12.3%
12,CN1CCN(Cc2c(O)ccc3c2oc(=O)c2ccccc23)CC1,61.1% (active)
13,CO[C@@H](CN(C)S(=O)(=O)c1cccc(Cl)c1)[C@H](C)CN([C@H](C)CO)S(=O)(=O)c1cccc(Cl)c1,1.71%
14,CCCNC(=O)N(C)C[C@@H]1Oc2ncc(-c3cccc(C#N)c3)cc2C(=O)N([C@@H](C)CO)C[C@H]1C,7.71%
15,CCNC(=O)C[C@@H]1CC[C@@H]2[C@H](COC[C@H](O)CN2S(=O)(=O)c2ccc(Oc3ccccc3)cc2)O1,-6.18%
16,C[C@H](CO)N1C[C@H](C)[C@@H](CN(C)S(=O)(=O)c2cn(C)cn2)Oc2ccc(N(C)C)cc2CC1=O,-0.235%
17,C[C@@H]1CN([C@@H](C)CO)C(=O)c2cc(NC(=O)Nc3ccc(C(F)(F)F)cc3)ccc2O[C@@H](C)CCCCO[C@H]1CN(C)C(=O)c1ccccc1,-3.03%
18,CCCC#Cc1ccc([C@@H]2[C@H](CO)N3CCCCN(S(=O)(=O)c4ccccc4F)C[C@@H]23)cc1,6.77%
19,CNC[C@H]1OCCCC[C@@H](C)Oc2ccc(NC(=O)c3ccccc3)cc2C(=O)N([C@@H](C)CO)C[C@H]1C,6.8%
20,C[C@@H]1CCCCO[C@@H](CN(C)C(=O)c2ccccc2)[C@@H](C)CN([C@@H](C)CO)C(=O)c2cc(NS(=O)(=O)c3ccccc3)ccc2O1,-0.712%
21,CCC(=O)N(C)C[C@H]1Oc2ncc(-c3ccc(C)cc3)cc2C(=O)N([C@@H](C)CO)C[C@@H]1C,12%

row,SMILES,inhibition
1,CO[C@@H]1CN(C)C(=O)c2ccc(NC(=O)C3CCCC3)cc2OC[C@H](C)NC[C@@H]1C,4.25%
2,COc1ccc(NC(=O)Nc2ccc3c(c2)CC(=O)N([C@@H](C)CO)C[C@H](C)[C@H](CN(C)C(=O)Nc2ccc4c(c2)OCO4)O3)cc1,-3.32%
3,CCC(=O)N1C[C@H](C)[C@H](OC)CN(C)C(=O)c2ccc(NC(=O)Nc3ccccc3)cc2OC[C@H]1C,-3.3%
4,NC(N)=Nc1nc(-c2ccccc2)c2cc(Cl)ccc2n1,58.9% (active)
5,C[C@@H]1CN([C@@H](C)CO)C(=O)Cc2cc(NC(=O)Nc3ccc(C(F)(F)F)cc3)ccc2O[C@H]1CN(C)C(=O)Nc1ccc(F)cc1,0.667%
6,Cc1ccc(S(=O)(=O)N(C)C[C@H]2Oc3ccc(NC(=O)C4CC4)cc3C(=O)N([C@H](C)CO)C[C@H]2C)cc1,8.82%
7,Cc1cc2oc3ccc(NCCC4CCCN4C)cc3c(=O)c2cc1C (stereo not drawn),102% (active)
8,CCCC#Cc1cnc2c(c1)C(=O)N([C@H](C)CO)C[C@@H](C)[C@@H](CN(C)C(=O)Nc1ccccc1F)O2,-0.939%
9,CCN(CC)CCn1c2ccc(Cl)cc2c2nc(C)sc21,63.6% (active)
10,CO[C@H]1CN(C)C(=O)c2ccc(NC(=O)C3CCOCC3)cc2OC[C@H](C)NC[C@H]1C,-0.243%
11,O=C(NCCCN1CCOCC1)c1cnn2c(-c3ccccc3)cc(-c3ccccc3)nc12,58.3% (active)
12,C[C@@H]1CN([C@H](C)CO)C(=O)c2cccc(NS(=O)(=O)c3ccc(Cl)cc3)c2O[C@@H]1CN(C)Cc1ccc(Cl)c(Cl)c1,-2.03%
13,CO[C@@H]1CN(C)C(=O)c2cc(NC(=O)C3CCCC3)ccc2OC[C@@H](C)N(Cc2ccc(F)cc2)C[C@H]1C,-4.74%
14,COc1ccc(CCn2c(=N)c(C(=O)NCC3CCCO3)cc3c(=O)n4cccc(C)c4nc32)cc1OC (stereo not drawn),52.7% (active)
15,C[C@@H]1CN([C@H](C)CO)C(=O)c2cc(NC(=O)CCCN(C)C)ccc2O[C@H]1CN(C)S(=O)(=O)c1ccc(Cl)cc1,3.22%
16,CO[C@H]1CN(C)C(=O)c2cc(NC(=O)C3CC3)ccc2OC[C@H](C)N(CC2CCCC2)C[C@@H]1C,-8.31%
17,C[C@H]1CCCCO[C@@H](CN(C)C(=O)c2ccccc2)[C@@H](C)CN([C@@H](C)CO)C(=O)c2cc(NS(=O)(=O)c3cccs3)ccc2O1,-5.69%
18,O=C(COC(=O)CCCN1C(=O)c2cccc3cccc(c23)C1=O)NC1CCS(=O)(=O)C1 (stereo not drawn),-5.27%
19,Cc1ccc(S(=O)(=O)N(C)C[C@@H]2Oc3ccc(NC(=O)Nc4ccc5c(c4)OCO5)cc3C(=O)N([C@@H](C)CO)C[C@@H]2C)cc1,2.81%
20,COc1ccc(S(=O)(=O)Nc2cccc3c2O[C@@H](CN(C)S(=O)(=O)c2c(C)noc2C)[C@@H](C)CN([C@H](C)CO)C3=O)cc1,4.47%
21,CO[C@@H]1CN(C)C(=O)c2cc(NS(=O)(=O)CC(F)(F)F)ccc2OC[C@@H](C)N(Cc2ccccn2)C[C@H]1C,-9.64%

row,SMILES,inhibition
1,COc1cccc(-c2ccc3n(c2=O)C[C@@H]2[C@@H](CO)[C@H](C(=O)N4CCCCC4)N[C@H]32)c1,-5.16%
2,C[C@@H](NC(=O)C[C@H]1CC[C@H](NS(=O)(=O)c2cccc(F)c2)[C@H](CO)O1)c1ccccc1,0.335%
3,CC(=O)N1[C@@H]2Cn3c(ccc(C4=CCCC4)c3=O)[C@H]1[C@@H](C(=O)NC1CCC1)[C@@H]2CO,7.46%
4,CN1c2ccc(-c3cccc(C#N)c3)cc2[C@@H]2[C@@H](CCN2C(=O)NC2CCCCC2)[C@@H]1CO,-3.76%
5,CC1CCN(C(=O)CCNC(=O)c2ccccc2)CC1,-8.53%
6,COC(=O)[C@@H]1[C@@H](CO)[C@@H]2Cn3c(ccc(-c4ccccc4)c3=O)[C@@H]2N1C(=O)C1CC1,-7.82%
7,Cc1cc(C(=O)Nc2cccc3c2O[C@@H](CN(C)C(=O)Nc2ccc4c(c2)OCO4)[C@H](C)CN([C@@H](C)CO)C3=O)n(C)n1,14.9%
8,Cc1noc(C)c1NC(=O)Nc1cccc2c1O[C@@H](CN(C)Cc1ccc3c(c1)OCO3)[C@@H](C)CN([C@@H](C)CO)C2=O,7.78%
9,CN1C(=O)c2cc(NS(=O)(=O)c3ccc(Cl)cc3)ccc2OC[C@@H]2O[C@H](CC(=O)O)CC[C@@H]21,-1.23%
10,Cc1cccc2c1-c1sc(C(=O)NCCCN3CCc4ccccc4C3)cc1CO2,22%
11,C[C@@H](NC(=O)C[C@H]1C[C@H]2c3cc(NC(=O)C4CCOCC4)ccc3O[C@H]2[C@@H](CO)O1)c1ccccc1,-0.474%
12,C[C@@H]1CN([C@@H](C)CO)C(=O)c2cc(-c3ccc(C#N)cc3)cnc2O[C@H]1CN(C)C(=O)CN(C)C,5.52%
13,O=C(C[C@H]1CC[C@H]2[C@@H](COC[C@H](O)CN2C(=O)c2ccncc2)O1)NCc1cc(F)cc(F)c1,1.6%
14,C[C@@H]1CCCCO[C@@H](CN(C)C(=O)NC2CCCCC2)[C@H](C)CN([C@H](C)CO)C(=O)c2cc(NC(=O)c3ccccc3)ccc2O1,-0.448%
15,COc1cccc(NC(=O)N2C[C@@H](O)COC[C@@H]3O[C@@H](CC(=O)NC4CCC4)CC[C@H]32)c1,-4.41%
16,O=C(C[C@H]1CC[C@@H](NC(=O)c2ccccc2)[C@@H](CO)O1)NCc1ccncn1,-7.18%
17,C[C@H](CO)N1C[C@H](C)[C@H](CN(C)S(=O)(=O)c2cccs2)Oc2c(NS(=O)(=O)c3ccc(Cl)cc3)cccc2C1=O,3.72%
18,COc1ccc(S(=O)(=O)Nc2ccc3c(c2)CC(=O)N([C@H](C)CO)C[C@@H](C)[C@@H](CN(C)S(=O)(=O)c2ccc(F)cc2)O3)cc1,-1.32%
19,COc1ccc(CCNC(=O)c2ccc3c(c2)NC(=O)C(N2CCOCC2)S3)cc1OC (stereo not drawn),-1.36%
20,Cc1ccc(S(=O)(=O)Nc2ccc3c(c2)C(=O)N([C@H](C)CO)C[C@H](C)[C@@H](CN(C)S(=O)(=O)c2cn(C)cn2)OCCCC[C@H](C)O3)cc1,1.15%
21,CO[C@@H]1CN(C)C(=O)c2cc(NC(=O)C3CCOCC3)ccc2OC[C@@H](C)NC[C@@H]1C,8.52%
